Source: the supplement of paper PMC10127200
Structures can show the parent of a compound that is named as a salt.

Each compound was assayed on DU145 (assay: Euclidean distance of Cell Painting phenotypic profile (signed KS, 77 features) to DMSO centroid (dimensionless distance); 5 or 10 uM (library dependent); higher = stronger phenotypic change vs DMSO (phenoactivity)). Conditions: 48 h.
Outline: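 Five cancer lines, together with a healthy fibroblast line, received library compounds for 48 h at a library-dependent 10 or 5 uM and 0.1% DMSO final. Harmony then derived 77 features from confocal 20X images (9 fields/well) of the stained cells, scoring each as a signed Kolmogorov-Smirnov statistic against same-plate vehicle wells. After plate-position correction, correlation weighting and replicate averaging at the top dose, phenoactivity was taken as each profile's Euclidean distance to the median vehicle profile.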

Row | Compound | Euclidean distance
1 | CN(C)c1ccc(O)c2c1C[C@H]1C[C@H]3[C@H](N(C)C)C(O)=C(C(N)=O)C(=O)[C@@]3(O)C(O)=C1C2=O [Minocycline HCl] | 1.2
2 | Clc1ccc(CCCOCCCN2CCCCC2)cc1 [Pitolisant hydrochloride] | 0.816
3 | Clc1ccc(C(c2ccccc2Cl)C(Cl)Cl)cc1 (configuration not stated) [Mitotane] | 1.27
4 | CCOCC(O)COc1ccc(NC(=O)CC[S+](C)C)cc1 (configuration not stated) [Suplatast Tosylate] | 1.47
5 | Cc1onc(-c2ccccc2)c1C(=O)N[C@@H]1C(=O)N2[C@@H]1SC(C)(C)[C@@H]2C(=O)O [Oxacillin sodium monohydrate] | 1.47
6 | NCC(=O)CCC(=O)O [5-Aminolevulinic acid HCl] | 1.81
7 | NS(=O)(=O)c1cc2c(cc1Cl)NC(C1CC3C=CC1C3)NS2(=O)=O (configuration not stated) [Cyclothiazide] | 0.711
8 | CC(C)N1CCN(Cc2cnc(-c3cc(-c4cccc5[nH]ccc45)cc4[nH]ncc34)o2)CC1 | 3.41
9 | CC1(C)O[C@H]2CC(=O)OC[C@]23[C@H]2CC[C@@]4(C)[C@H](c5ccoc5)OC(=O)[C@H]5O[C@]54[C@]2(C)C(=O)C[C@@H]13 [Limonin] | 0.885
10 | COc1ccc(C2CC(=O)c3c(O)cc(OC4OC(COC5OC(C)C(O)C(O)C5O)C(O)C(O)C4O)cc3O2)cc1OC (configuration not stated) [Methyl-Hesperidin] | 1.16
11 | CC1(C)S[C@@H]2[C@H](NC(=O)Cc3ccccc3)C(=O)N2[C@H]1C(=O)O.CCN(CC)CCOC(=O)c1ccc(N)cc1 [Penicillin G Procaine] | 0.97
12 | CN1CCCN=C1/C=C/c1cccs1 [Pyrantel Pamoate] | 0.771
13 | O=C(Nc1ccc(-c2ccnc(Nc3ccc(N4CCOCC4)cc3)n2)cc1)C1CCCN1 (configuration not stated) | 1.24
14 | NC(=O)[C@@H]1CC[C@@H]2CN1C(=O)N2OS(=O)(=O)O [Avibactam sodium] | 0.722
15 | CC(C)(C(=O)c1cccnc1)c1cccnc1 [Metyrapone] | 0.902
16 | O=C(OC[C@H]1O[C@@H](OC(=O)c2cc(O)c(O)c(OC(=O)c3cc(O)c(O)c(O)c3)c2)[C@H](OC(=O)c2cc(O)c(O)c(OC(=O)c3cc(O)c(O)c(O)c3)c2)[C@@H](OC(=O)c2cc(O)c(O)c(OC(=O)c3cc(O)c(O)c(O)c3)c2)[C@@H]1OC(=O)c1cc(O)c(O)c(OC(=O)c2cc(O)c(O)c(O)c2)c1)c1cc(O)c(O)c(OC(=O)c2cc(O)c(O)c(O)c2)c1 [Tannic acid] | 1.47

Row | Compound | Euclidean distance
17 | CN(C)CCOc1ccc(/C(=C(/CCCl)c2ccccc2)c2ccccc2)cc1 [Toremifene Citrate] | 1.81
18 | O=C(O[C@H]1CN2CCC1CC2)N1CCc2ccccc2[C@@H]1c1ccccc1 [Solifenacin succinate] | 1.17
19 | CCN(c1cc(-c2ccc(CN3CCOCC3)cc2)cc(C(=O)NCc2c(C)cc(C)[nH]c2=O)c1C)C1CCOCC1 [Tazemetostat (EPZ-6438)] | 0.651
20 | CC(C)(Oc1ccc(C(=O)c2ccc(Cl)cc2)cc1)C(=O)O [Choline Fenofibrate] | 0.985
21 | CC(C)(O)CC(=O)NCCn1ccc2ncnc(Nc3ccc(Oc4cccc(C(F)(F)F)c4)c(Cl)c3)c21 | 1.57
22 | O=C(c1cccc(Cl)c1F)N1CCN(Cc2cccc(Nc3nccs3)n2)CC1 | 1.34
23 | C[N+](C)(C)CCOC(N)=O [Carbachol] | 0.687
24 | CC(C)OC(=O)CCC/C=C\C[C@@H]1[C@@H](/C=C/[C@@H](O)COc2cccc(C(F)(F)F)c2)[C@H](O)C[C@@H]1O [Travoprost] | 0.732
25 | CCOc1cc(N)c(Cl)cc1C(=O)NCC1CN(Cc2ccc(F)cc2)CCO1 (configuration not stated) [Mosapride] | 0.858
26 | CC1(C)C2CCC1(C)C(O)C2 (configuration not stated) [Borneol] | 1.16
27 | Nc1nc(F)nc2c1ncn2[C@@H]1O[C@H](CO)[C@@H](O)[C@@H]1O [Fludarabine] | 1.17
28 | NNc1nncc2ccccc12 [Hydralazine HCl] | 0.857
29 | CC(C)Cc1ccc(C(C)C(=O)OCc2ccccn2)cc1 (configuration not stated) [Ibuprofen piconol] | 0.983
30 | CC(C)(Sc1cc(C(C)(C)C)c(O)c(C(C)(C)C)c1)Sc1cc(C(C)(C)C)c(O)c(C(C)(C)C)c1 [Probucol] | 0.734
31 | CC(C)c1cc(C(=O)N2Cc3ccc(CN4CCN(C)CC4)cc3C2)c(O)cc1O | 3.91
32 | CN1[C@@H](CC(=O)c2ccccc2)CCC[C@H]1C[C@H](O)c1ccccc1 [Lobeline hydrochloride] | 1.56
